# Results published in PubChem BioAssay (Tox21).
# Calls of active or inactive are those of the source. Calls come from the whole dose curve; as a rule, active = well fitted curve in the direction sought with a large enough effect in the repeat runs; inconclusive = weak or mixed curves; inactive = flat fitted curve, though single readings scatter.
# Test: qHTS assay to test for compound auto fluorescence at 590 nm (red) in HepG2 cell free culture (AID 720684)
# Conditions: cell-free medium autofluorescence, red 540/590 nm; series mostly up to 91.3 µM
# Description: U.S. Tox21 Program National Center for Advancing Translational Sciences [NCATS] NIH Chemical Genomics Center [NCGC] U.S. Environmental Protection Agency [EPA] National Institutes of Environmental Health Sciences [NIEHS] National Toxicology Program [NTP] U.S. Food and Drug Administration [FDA] Tox21 Assay Overview: Compound auto fluorescence often interferes with screening of the compound library against various biological targets and signaling pathways. Some of these compounds may have fluorophoric properties. Such properties may interfere with the assay outputs resulting in false positives and/or negatives. To decrease such complications and ensure the compound activities are relevant in terms of biological response, the Tox21 10K compound library was screened for auto fluorescence. From the fluorophores used as reporter signals in our screening assays, the auto fluorescence equivalencies of compounds against three fluorophores have been evaluated: Triamterene, Fluorescein and Rose Bengal sodium for blue, green and red fluorescence, respectively. The fluorescence intensities were measured using Excitation/Emission wavelengths at 405/460nm, 485/535nm and 540/590nm for blue, green and red labels, respectively. This assay includes the red fluorescence data.
# Tox21 Assay Protocol Summary: 5 uL of culture medium (MEM containing 10% FBS) per well was dispensed into black wall/clear bottom 1536-well plates using a Multidrop Combi Dispenser (ThermoFisher Scientific, Waltham, MA). After 23 nL compound or DMSO vehicle was transferred into assay plate by a pintool work station (Kalypsys, San Diego, CA), fluorescence intensities in the assay plates were measured by an Envision (PerkinElmer, Shelton, CT) plate reader using three labels for measuring blue, green and red fluorescence at […] 460, 535 and 590nm respectively.
row,SMILES,outcome
1,COc1ccc([N+](=O)[O-])cc1N,inactive
2,O=C(O)c1ccccc1C(=O)O,inactive
3,CC(C)OC(=O)COc1ccc(Cl)cc1Cl,inactive
4,CC(C)(C)c1cc(Cc2cc(C(C)(C)C)c(O)c(C(C)(C)C)c2)cc(C(C)(C)C)c1O,inactive
5,CCCCCCCCCCO,inactive
6,COCCCN,inactive
7,Cc1ccc(S(=O)(=O)N=C=O)cc1,inactive
8,NCCCCCCN,inactive
9,CCCCC(C=O)CC (stereo not given),inactive
10,COc1cc(OC)c(C(=O)CCCN2CCCC2)c(OC)c1,inactive
11,C=CC[N+](C)(C)CC=C,inactive
12,OCc1ccccc1,inactive
13,CC(O)CC(C)(C)O (stereo not given),inactive
14,CN(C)c1ccc(Cc2ccc(N(C)C)cc2)cc1,inactive
15,CN(C)c1ccc(O)c2c1C[C@H]1C[C@H]3[C@H](N(C)C)C(=O)C(C(N)=O)=C(O)[C@@]3(O)C(=O)C1=C2O,inactive
16,CC(C)CC(C)O (stereo not given),inactive
17,CCCCCC(=O)O,inactive
18,NCCN1CCNCC1,inactive
19,CC1(C)S[C@@H]2[C@H](NC(=O)COc3ccccc3)C(=O)N2[C@H]1C(=O)O,inactive
20,CCCCCCCCCCN,inactive

row,SMILES,outcome
1,c1ccc2c(c1)Cc1ccccc1-2,inactive
2,COc1ccccc1OCC(O)CO (stereo not given),inactive
3,O=C(O)c1cc2ccccc2cc1O,inactive
4,O=S(=O)(O)c1ccccc1,inactive
5,CCCCCCCCCCCCCCCCO,inactive
6,CC(=O)CCC=C(C)C,inactive
7,CC(C)OP(=O)(CP(=O)(OC(C)C)OC(C)C)OC(C)C,inactive
8,CCOCC(=O)O,inactive
9,CCO[Si](CCCN)(OCC)OCC,inactive
10,O=C(O)c1ccc(S(=O)(=O)N(Cl)Cl)cc1,inactive
11,COc1ccc(CCC(C)=O)cc1,inactive
12,C=CC(=O)OCCC(=O)O,inactive
13,CCOC(=O)c1ccc(N)cc1,inactive
14,CC(C)(C#N)c1cc(Cn2cncn2)cc(C(C)(C)C#N)c1,inactive
15,CC(CCl)OP(=O)(OC(C)CCl)OC(C)CCl (stereo not given),inactive
16,N#Cc1ccccc1,inactive
17,CCNc1cccc(C)c1,inactive
18,Brc1ccc(Br)c(Br)c1,inactive
19,O=C(OCC1CCC2OC2C1)C1CCC2OC2C1 (stereo not given),inactive
20,CC(=O)Oc1ccc(C)cc1,inactive
